Assay results: PubChem BioAssay (Tox21)
Results filed as inconclusive are left out. Where a call stands in place of a potency, no number is given. Activity calls are given as the source filed them. The call rests on the fitted dose curve; in most records, active means well fitted cell-killing curve with a large enough effect in the repeat runs; inconclusive means weak or mixed curves, or effect the other way; inactive means flat fitted curve, though single readings scatter.

Key:
[1] = cAMP Responsive Elements (CRE) small molecule antagonists, cell-based qHTS assay: qHTS cell viability counter screen (AID 2060913); further: nearly all actives have a fitted effect of over 40% in size
Procedure, shortened: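 Cytotoxicity counter screen multiplexed with the CRE-bla antagonist read: HEK293T cells in DMEM with dialyzed FBS and 25 mM HEPES were treated 3 hrs under 0.25 uM final NKH477, then viability measured by CellTiter-Glo luminescence.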

[2] = cAMP Responsive Elements (CRE) small molecule agonists, cell-based qHTS assay: qHTS cell viability counter screen (AID 2060914);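 further: viability read after 3 h of compound exposure; nearly all actives have a fitted effect of over 50% in size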
Procedure, shortened: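 Cells are seeded and incubated 18 h, treated with compounds in DMSO for 3 h, read for the bla reporter, then given CellTiter-Glo; luminescence is measured after 30 min at room temperature.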

Row | Compound | Potency [1] | Potency [2] | viability change, negative = cytotoxic [1] | activity change, negative = cytotoxicity [2]
1 | CC1OCCC1=O (stereo unspecified) | inactive | inactive | – | –
2 | CCCOCCOCCO | inactive | inactive | – | –
3 | OC(CCN1CCCCC1)(c1ccccc1)C1CCCCC1 (stereo unspecified) | inactive | inactive | – | –
4 | CO[C@@]1(NC(=O)CSCC#N)C(=O)N2C(C(=O)O)=C(CSc3nnnn3C)CS[C@@H]21 | inactive | inactive | – | –
5 | Oc1ccc2ccccc2c1 | inactive | inactive | – | –
6 | NC1(c2ccc(-c3nc4ccn5c(=O)[nH]nc5c4cc3-c3ccccc3)cc2)CCC1 | inactive | inactive | – | –
7 | O=C(OCCCCCOC(=O)c1ccccc1)c1ccccc1 | inactive | inactive | – | –
8 | CCc1cccc(CC)c1NC(=O)C(=O)O | inactive | inactive | – | –
9 | COc1ccc([C@@H]2Sc3ccccc3N(CCN(C)C)C(=O)[C@@H]2OC(C)=O)cc1 | inactive | inactive | – | –
10 | [O]=[Mo](=[O])=[O] | – | – | 13.7% [at 18.9 µM] (inactive) | -14.6% [at 18.9 µM] (inactive)
11 | CC(=O)CC/C=C(\C)CC/C=C(\C)CC/C=C(\C)CCC=C(C)C | inactive | inactive | – | –
12 | CCCCCCCCCCCC(=O)N(CC)CC | inactive | inactive | – | –
13 | C1C[C@@H]2[C@H]3CC[C@H](C3)[C@@H]2C1 | inactive | inactive | – | –
14 | CCC(C(=O)OCCOCCN(CC)CC)c1ccccc1 (stereo unspecified) | inactive | inactive | – | –
15 | CCCCCCOC(=O)CCCCC | inactive | inactive | – | –
16 | CCN(CC)CCNc1ccc(CO)c2sc3ccccc3c(=O)c12 | inactive | inactive | – | –
17 | CC(C)(C)NCC(O)c1ccc(O)c(CO)c1 (stereo unspecified) | inactive | inactive | – | –
18 | CNC(C)=O | inactive | inactive | – | –
19 | Nc1c(NC/C=C\COc2cc(CN3CCCCC3)ccn2)c(=O)c1=O | – | – | -0.847% [at 18.9 µM] (inactive) | 0.246% [at 18.9 µM] (inactive)
20 | CN(C)CCC(c1ccc(Cl)cc1)c1ccccn1 (stereo unspecified) | inactive | inactive | – | –
21 | C[N+](C)(C)CC(O)CC(=O)[O-] (stereo unspecified) | inactive | inactive | – | –
22 | O=C1NC(c2ccccc2)(c2ccccc2)C(=O)N1COP(=O)(O)O | inactive | inactive | – | –
23 | CC(C)(CO)CO | inactive | inactive | – | –
24 | Cc1cccc(C)c1OCC(=O)N[C@@H](Cc1ccccc1)[C@@H](O)C[C@H](Cc1ccccc1)NC(=O)[C@H](C(C)C)N1CCCNC1=O | inactive | inactive | – | –
25 | COc1cc(S(=O)(=O)Nc2ccccc2)c(OC)cc1N | inactive | inactive | – | –
26 | Cc1ccc(C(C)C)cc2c(C)ccc1-2 | inactive | inactive | – | –
27 | CC(C)(C)C(O)/C=C/c1ccc2c(c1)OCO2 (stereo unspecified) | inactive | inactive | – | –

Row | Compound | Potency [1] | Potency [2] | viability change, negative = cytotoxic [1] | activity change, negative = cytotoxicity [2]
28 | NC(=S)NNC(N)=S | inactive | inactive | – | –
29 | NC(CCC(=O)O)C(=O)O (stereo unspecified) | inactive | inactive | – | –
30 | O=C(O)c1ccccc1C(=O)O | inactive | inactive | – | –
31 | C=C[Si](C)(C)Cl | – | – | -0.015% [at 8.39 µM] (inactive) | -1.19% [at 8.39 µM] (inactive)
32 | CCC(C=O)CC | inactive | inactive | – | –
33 | COc1ccc(NC(C)=O)cc1N | inactive | inactive | – | –
34 | CCOc1ccc2nc(N)sc2c1 | inactive | inactive | – | –
35 | c1ccc(CNCCNCc2ccccc2)cc1 | inactive | inactive | – | –
36 | CCO[Si](CC)(OCC)OCC | inactive | inactive | – | –
37 | O=c1n(CCO)c(=O)n(CCO)c(=O)n1CCO | inactive | inactive | – | –
38 | O=C(O)c1cccc(C(F)(F)F)c1 | inactive | inactive | – | –
39 | O=S(=O)(O)c1cc(I)c(O)c2ncccc12 | inactive | inactive | – | –
40 | O=C(O)c1cccc(C[C@@H]2COc3ccc(OCc4nc5cc(F)ccc5s4)cc3[C@@H]2O)c1 | inactive | inactive | – | –
41 | NCCCCCCNCCCCCCN | inactive | inactive | – | –
42 | CN(C)CCCN(C)C | – | – | 8.18% [at 8.39 µM] (inactive) | -2.69% [at 8.39 µM] (inactive)
43 | CCc1cccc(CC)c1N | inactive | inactive | – | –
44 | CCC(CO)CO | inactive | inactive | – | –
45 | CCCCCCCCCOS(=O)(=O)O | inactive | inactive | – | –
46 | SCCOCCOCCS | inactive | inactive | – | –
47 | Cc1c(C)c2c(c(C)c1O)CCC(C)(COc1ccc(CC3SC(=O)NC3=O)cc1)O2 (stereo unspecified) | inactive | inactive | – | –
48 | CCCCN(CCCC)CCC(O)c1cc2c(Cl)cc(Cl)cc2c2cc(C(F)(F)F)ccc12 (stereo unspecified) | inactive | inactive | – | –
49 | COc1ccccc1O | inactive | inactive | – | –
50 | CCCOC(=O)c1ccc(C(=O)OCCC)nc1 | inactive | inactive | – | –
51 | OCCN1CCN(CCCN2c3ccccc3Sc3ccc(C(F)(F)F)cc32)CC1 | inactive | inactive | – | –
52 | CCNC(=O)C1CC(C)CCC1C(C)C (stereo unspecified) | inactive | inactive | – | –
53 | CNC(=O)C(c1ccccc1)c1ccccc1 | inactive | inactive | – | –
